# POLH inh – DNA polymerase eta (human) inhibition | Potency, µM (top dose mostly 114 µM), without a hit: at the top dose activity change, negative = inhibition, hits mostly inhibitors | hit rate 1.2% among 390,000 | recombinant Pol eta, fluorescent DNA replication assay; note: potency is the fitted concentration of half-maximal effect; % is set by controls: 0 for no effect and ±100 for the full control effect
#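 Pol eta (10 nM) was preincubated with compounds for 15 min at room temperature, after which fluorescent replication substrate (50 nM final) was added to start the reaction. Fluorescence was read kinetically at 0 and 10 min.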
# Pol iota inh – inhibitors of human DNA polymerase iota | Q9UNA4 | hit rate 1% among 390,000 | Pol iota fluorescent replication assay, 10 min | Potency, µM (highest dose often 115 µM), without a hit: at the highest dose activity, negative = inhibition, actives largely listed as inhibitors; note: potency is the fitted concentration of half-maximal effect
#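 Fluorescent replication assay read twice, at 0 min and 10 min after adding 50 nM (final) substrate. Enzyme (10 nM) and compounds were first incubated 15 min at room temperature; enzyme-free buffer wells were negative controls.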
# PI5P4Ka inh – inhibitors of human PI5P4K alpha. max response, %. hit rate 1.2% among 330,000. PI5P4Kalpha enzyme, ADP-Glo luminescence, 60 min; hits give low values; active = max response of -50% or lower; inconclusive = between -30% and -50%; inactive = -30% or higher; note: value at the top dose of about 77 µM; % is set by controls: 0 for no effect and ±100 for the full control effect
#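 Luminescence from ADP-Glo served as readout of PI5P4Kalpha activity in a qHTS format. Reaction: enzyme, substrate, compound, ATP at 5 microM final, 60 min at RT.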
# POLK inh – inhibitors of human DNA polymerase kappa; Q9UBT6; purified Pol kappa, fluorescent DNA synthesis assay, 10 min; Potency, µM (highest dose often 107 µM), for inactives: at the highest dose activity, negative = inhibition, usual class: inhibitors; hit rate 0.53% among 400,000; AID 588579; note: potency is the fitted concentration of half-maximal effect; % is set by controls: 0 for no effect and ±100 for the full control effect
# Target sequence (Q9UBT6 whole entry, looked up): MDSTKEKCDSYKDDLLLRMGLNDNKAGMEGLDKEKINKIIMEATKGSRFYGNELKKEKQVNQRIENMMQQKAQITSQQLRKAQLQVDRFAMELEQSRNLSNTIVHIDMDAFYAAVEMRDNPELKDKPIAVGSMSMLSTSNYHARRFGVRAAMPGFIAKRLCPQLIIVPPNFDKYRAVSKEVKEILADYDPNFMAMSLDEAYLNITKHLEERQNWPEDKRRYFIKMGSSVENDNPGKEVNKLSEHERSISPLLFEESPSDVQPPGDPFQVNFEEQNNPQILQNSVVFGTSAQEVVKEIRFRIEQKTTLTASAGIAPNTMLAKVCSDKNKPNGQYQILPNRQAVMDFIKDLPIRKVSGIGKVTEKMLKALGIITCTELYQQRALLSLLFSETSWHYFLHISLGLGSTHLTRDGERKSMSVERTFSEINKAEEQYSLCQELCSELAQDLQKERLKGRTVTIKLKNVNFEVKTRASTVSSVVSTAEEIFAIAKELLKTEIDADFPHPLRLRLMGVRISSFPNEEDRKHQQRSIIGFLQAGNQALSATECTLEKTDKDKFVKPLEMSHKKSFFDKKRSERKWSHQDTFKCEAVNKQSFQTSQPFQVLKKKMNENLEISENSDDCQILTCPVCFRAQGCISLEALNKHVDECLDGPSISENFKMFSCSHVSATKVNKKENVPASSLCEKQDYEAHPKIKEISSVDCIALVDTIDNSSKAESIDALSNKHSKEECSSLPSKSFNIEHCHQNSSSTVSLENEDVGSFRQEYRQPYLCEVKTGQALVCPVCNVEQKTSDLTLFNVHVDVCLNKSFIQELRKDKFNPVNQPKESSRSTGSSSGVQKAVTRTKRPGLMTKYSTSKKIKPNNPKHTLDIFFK
#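 Readout: fluorescence, taken kinetically at 0 and 10 min. Conditions: 10 nM Pol kappa, 15 min RT compound preincubation, 50 nM substrate final. Controls: enzyme-free buffer wells.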
# PI4K2A inh – PI4K2A (human) kinase inhibition | Q9BTU6 | purified PI4K2A, ADP-Glo luminescence, 1 h; hits give low values | activity change, negative = inhibition, % at 76.9 µM | hit rate 0.13% among 420,000 | AID 1346378; in the data active = activity change below about -50%; inconclusive = mostly about -30% to -49%;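 note: -100% = wells without enzyme as full effect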
#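 Compounds are screened against recombinant PI4K2A using PI as substrate and ATP, the latter dispensed at 300 microM. Reactions run one hour at ambient temperature before ADP-Glo detection; full inhibition defined by wells lacking enzyme.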
# Pol beta inh – DNA polymerase beta (human) inhibition; Potency, µM (top dose mostly 114 µM), for the others: at the top dose activity change, negative = inhibition, usual class: inhibitors; hit rate 1.3% among 340,000; Pol beta primer extension/strand displacement, fluorescence kinetic; P06746; note: potency is the fitted concentration of half-maximal effect; % is set by controls: 0 for no effect and ±100 for the full control effect
#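 10 nM enzyme + cpd, 15 min RT; start with substrate 50 nM final; read 0 min and after 10 min RT. Corrected, normalized data; 4-parameter Hill curve fit.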
# * marks the source's active call; other numbers are inactive results; ? = inconclusive; / = no result shown; ! = not confirmed by another sample; [ ] = dose if it differs, or a comment. An excerpt weighted towards active compounds, which were near 2.8% of everything screened. Unless noted, calls come from the whole dose curve; as a rule, active = well fitted inhibition curve with a large enough effect; inconclusive = small, poorly fitted or top-dose-only effect, or another doubt; inactive = no such curve, though single readings can be large or run the other way.
SMILES,POLH inh,Pol iota inh,PI5P4Ka inh,POLK inh,PI4K2A inh,Pol beta inh
O=C(CSc1ccc(-c2ccco2)nn1)NC1CCCCC1,?,?,?,?,0,22µM*
Cc1cc(/C=C2\SC(=S)NC2=O)c(C)n1C1CC1,?,?,/,?,-1,25µM*
COc1ccc([N+](=O)[O-])c(S(=O)(=O)c2ccc(Cl)cc2)n1,-8%,?,4,5%,-1,-23%
COc1ccc(Cn2c3nc4ccccc4nc3c3c(=O)n(Cc4ccco4)c(C)nc32)cc1,/,/,/,/,/,10µM*
C=CCC1=C/C(=C\c2c(N)n3nc(CC(=O)N4CCCC4)sc3nc2=O)C=C(OC)C1=O,11%,18%,-1,-8%,5,8%
CCc1ccc(N=C2NC(=O)/C(=C/c3ccc(OCC(=O)O)c(OC)c3)S2)cc1,13%,?,-75*,-25%,-5,20µM*
O=C(COC(=O)c1ccc(NS(=O)(=O)c2cccs2)cc1O)NCc1ccccc1,-13%,120%,?,-1%,-1,-5%
NSc1nc(N)c2nc(-c3ccccc3)c(-c3ccccc3)nc2n1,5%,18%,-53*,-28%,-4,-30%
O=C1N=C(N2CCOCC2)S/C1=C\c1ccc(OS(=O)(=O)c2ccccc2)cc1,-12%,14%,3,2%[60.1 µM],-7,11%
CC(=O)Nc1ccc(S(=O)(=O)NCCC(=O)OCC(=O)N2CCN(C(=O)c3ccco3)CC2)cc1,?,45µM*,-16,-32%,2,45µM*
O=C1C=C(O)CC(c2ccc(Cl)cc2)C1 (stereo not drawn),?,1%,-22,-9%,-1,50µM*
CCNc1ccc(S(=O)(=O)N(C)C)cc1NCC(=O)Nc1ccc(F)c(Cl)c1,-17%,89µM*,6,-10%,1,-26%
COc1ccc(NC(C)=O)cc1S(=O)(=O)N1CCN(Cc2cccs2)CC1,25µM*,?,-1,-42%,-3,/
CC(=O)N(CC(=O)Nc1nn(-c2ccccc2)nc1C(N)=O)Cc1ccccc1,-8%,14%,/,-1%,4,11%
COc1ccc(NC(=O)C2CCCN(S(=O)(=O)c3cccnc3)C2)cc1OC (stereo not drawn),-11%,-2%,-2,-4%,6,7%
O=C(O)c1cccc(NC(=O)c2ccc(N3C(=O)c4ccc(C(=O)Nc5cccc(C(=O)O)c5)cc4C3=O)cc2)c1,-21%,44%,-51*,-14%,-3,3%
COc1ccc(-c2nc3c(C#N)c[nH]n3c2NC2CCCCC2)cc1,-6%,?,/,4%,-2,11%
CN(Cc1ccccc1)C(=O)C1(C)CCN1C(=O)Cc1ccc(Cl)cc1Cl (stereo not drawn),/,/,-1,/,2,/
C=CCN=c1scc(C)n1/N=C/c1ccc(O)c(O)c1,-6%,?,-3,?,2,2.5µM*
CCCCCn1c(=O)c(C(=O)c2ccccc2)nc2ccccc21,-9%,16%,4,-6%,-1,25%
COc1ccc(-n2c(SCC(=O)Nc3ccccc3-c3ccccc3)nnc2-c2ccco2)cc1,/,/,/,/,1,/
O=C1Nc2ccccc2/C1=C/c1cnc(-c2ccccc2)[nH]1,-30%,?,-8,-30%,-4,22µM*
CC(C)C[C@@H]1[C@H](c2ccccc2)OC(=O)N1CCCN1CCCCCC1,/,/,/,/,2,/
CCc1c(C(=O)NCCc2ccc(N3CCCCC3)cc2)[nH]c2ccc(Cl)cc12,/,/,/,?,0,/
O=C(CN1C(=O)NC2(CCOc3ccccc32)C1=O)c1ccc[nH]1 (stereo not drawn),?,40µM*,?,-19%,-11,/
SMILES,POLH inh,Pol iota inh,PI5P4Ka inh,POLK inh,PI4K2A inh,Pol beta inh
O=C(CCc1cn(Cc2ccccc2Cl)c2ccccc12)NC1CCCCC1,-15%,22%,/,-11%,0,7%
C1=Nc2ccccc2/C1=C/c1ccccc1,/,14%,/,-2%,/,/
CN(C)C(=O)COc1ccccc1C(=O)OCC(=O)N(CCC#N)c1ccccc1,/,8%,/,-21%,/,/
Cc1ccc(NC(=O)c2ccccc2)cc1-n1cnnn1,-14%,26%,1,-4%,-1,32µM*
N#Cc1cc2nc(O)c(O)nc2cc1[N+](=O)[O-],?,?,-57*,5%[60.1 µM],-2,?
COc1cc(OC)c(/C=C2\SC(=O)N(CC(=O)Nc3ccccc3F)C2=O)c(OC)c1,-7%,8%,-1,-6%,-4,29%
Cc1ccc(Nc2nnc(SCc3cc(=O)n4ccsc4n3)s2)c(C)c1,0%,8%,/,-17%,-1,2%
COc1ccc(C(=O)COC(=O)c2cccnc2Cl)c(OC)c1,50µM*,40µM*,-75*,?,-12,13µM*
COc1ccc2c(c1)c(=O)c(C(=O)c1ccc(C)cc1)cn2Cc1ccccc1F,5%,-1%,/,-6%,-2,-7%
COc1ccc2cc(C(=O)Nc3ccccc3)sc(=O)c2c1OC,?,18%,8,?,0,22µM*
CCOc1ccc(Br)cc1C1=NN(C(C)=O)C(c2ccc([N+](=O)[O-])s2)O1 (stereo not drawn),50µM*,50µM*,-21,-47%,-11,18µM*
COc1ccc(CNC(=O)COC(=O)c2ccc(OCc3c(C)noc3C)cc2)cc1OC,-11%,-1%,-14,-3%,-6,79µM*
Cc1cccc(C(=O)N/N=C/c2ccoc2)c1,?,?,?,?,0,25µM*
Cc1ccc(NS(=O)(=O)c2ccccc2)c(C)c1,/,35%,/,13%,/,/
O=C(O)c1ccc(N/N=C/c2cc3c(cc2[N+](=O)[O-])OCO3)cc1,?,-5%,-6,-14%,-8,-13%
COC(=O)c1ccc(NC(=O)c2cc3cc(C)ccc3n2C)cc1,-15%,34%,/,-19%,-19,2%
COc1cccc(-c2[nH]nc3c2C(c2ccoc2)C(C#N)=C(N)O3)c1 (stereo not drawn),?,?,/,-16%,2,35µM*
Cc1ncc(C(O)c2ccccc2)n1Cc1ccccc1 (stereo not drawn),-1%,/,-12,/,2,/
N#C/C(=C(/O)CCl)c1nc(-c2ccccc2)cs1,40µM*,?,-28,-15%,0,?
Cc1ccc(OCCCCn2nnc3sc4c(c3c2=O)CCCC4)cc1,/,6%,/,-9%,1,-2%
OCCNc1c2ccccc2nc2ccccc12,-14%,?,-5,?,1,18µM*
CC(C)CCNC(=O)C1CCN(S(=O)(=O)c2ccc3c(c2)CC(C)N3C(=O)C2CCC2)CC1 (stereo not drawn),-10%,-2%,4,3%,-7,56µM*
